Results taken from PubChem BioAssay (NCI).
The panel holds about 83,000 compounds, 20% with a hit somewhere; the sample as a whole holds those more often.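 Values shown are percent growth following 48 h exposure of cells in 96-well plates to a single concentration of compound; below 10 was considered active.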 Values without a mark were called inactive. Activity calls are given as the source filed them.

What was measured:
Assay in all cases: NCI-60 one-dose screen, 48 h (100 = growth as untreated, 0 = no growth, -100 = all killed)
Settings in all cases: 10 µM unless noted
NCI-H226 lung = tested on: NCI-H226 lung
NCI-H322M lung = tested on: NCI-H322M lung
HOP-62 NSCLC = tested on: HOP-62 NSCLC
NCI-H460 lung = tested on: NCI-H460 lung
HOP-92 NSCLC = tested on: HOP-92 NSCLC
NCI-H522 lung = tested on: NCI-H522 lung
A549/ATCC NSCLC = tested on: A549/ATCC NSCLC
786-0 renal = tested on: 786-0 renal
COLO 205 colon = tested on: COLO 205 colon
DU-145 prostate = tested on: DU-145 prostate
K-562 leukemia = tested on: K-562 leukemia
MALME-3M melanoma = tested on: MALME-3M melanoma
MDA-MB-231 breast = tested on: MDA-MB-231 breast
RXF 393 renal = tested on: RXF 393 renal
SF-268 CNS = tested on: SF-268 CNS
SF-295 CNS = tested on: SF-295 CNS
SF-539 CNS = tested on: SF-539 CNS
UACC-257 melanoma = tested on: UACC-257 melanoma
M14 melanoma = tested on: M14 melanoma

Row | SMILES | growth (NCI-H226 lung) | growth (NCI-H322M lung) | growth (HOP-62 NSCLC) | growth (NCI-H460 lung) | growth (HOP-92 NSCLC) | growth (NCI-H522 lung) | growth (A549/ATCC NSCLC) | growth (786-0 renal) | growth (COLO 205 colon) | growth (DU-145 prostate) | growth (K-562 leukemia) | growth (MALME-3M melanoma) | growth (MDA-MB-231 breast) | growth (RXF 393 renal) | growth (SF-268 CNS) | growth (SF-295 CNS) | growth (SF-539 CNS) | growth (UACC-257 melanoma) | growth (M14 melanoma)
1 | C#C[C@@]1(O)[C@@H](CO)O[C@@H](n2cc(C(F)(F)F)c3c(N)ncnc32)[C@@H]1O | -12.1% (active) | 16% | 7.02% (active) | 2.05% (active) | -13.7% (active) | -52.5% (active) | -4.98% (active) | 4.52% (active) | -77.1% (active) | 10.2% | 5.44% (active) | -22% (active) | 14% | -30.3% (active) | 11.9% | 7.42% (active) | -25.3% (active) | 21% | 9.25% (active)
2 | COc1ccc(/C=C/C(=O)c2ccc(Oc3ncnc4ccccc34)cc2)cc1OC | 80.2% | 76.1% | 87.7% | 88.4% | 84.6% | 53.5% | 59.2% | 82.4% | 85.4% | 61.9% | 9.19% (active) | 77.5% | 81.6% | 88.1% | 74.8% | 85.7% | 73.5% | 93.8% | 64.3%
3 | CCCCCn1ncc(-c2c(O)c(O)cc3c(O)c(-c4c(C)cc5c(-c6cnn(CCCCC)n6)c(O)c(O)cc5c4O)c(C)cc23)n1 | -3.01% (active) | 33.7% | 4.15% (active) | -3.01% (active) | -23.8% (active) | -56.2% (active) | 6.6% (active) | -10.2% (active) | -6.73% (active) | 22.9% |  | 27% | 32.9% | -4.68% (active) | 5.18% (active) | 10% | 3.31% (active) | 16.2% | -20.8% (active)
4 | COc1ccc(-c2nnc(SCC(=O)Nc3ccc(C(=O)/C=C/c4ccc(Cl)cc4)cc3)o2)cc1OC | 85.7% | 87.4% | 71.8% | 70% | 29.7% | 16.7% | 90.7% | 70.8% | 116% | 78.9% | 52% | 5.79% (active) | 76.3% | 95.9% | 82.2% | 80.4% | 54.5% | 91.4% | 81.7%
5 | CC[C@@]1(O)C(=O)OCc2c1cc1n(c2=O)Cc2c-1nc1ccccc1c2/C=N/OC(C)(C)C | -78.7% (active) | 12.4% | -24.1% (active) | 1.16% (active) | -11.8% (active) |  | -11% (active) | 2.49% (active) | -26.9% (active) | 6.82% (active) | 7.64% (active) | -15.3% (active) | 24.2% | -47.5% (active) | 2.41% (active) | -1.63% (active) | -24.4% (active) | -44% (active) | -18% (active)
6 | Oc1ccc(Cl)cc1Sc1cc(Cl)ccc1O | 88.4% | 115% | 98.4% | 107% | 63.6% | 81.6% | 95.5% | 110% | 105% | 98.9% | 93.3% | 86.2% | 96.4% | 62% | 87.8% | 108% | 97.6% | 94.7% | 95.8%
7 | c1ccc([Se]CCCN2CCN(CCC[Se]c3ccccc3)CC2)cc1 | 116% | 121% | 94.5% | 103% | 87.3% | 119% | 108% | 96.4% | 135% | 109% | 129% | 123% | 98.8% | 44.6% | 109% | -58.4% (active) | 112% | 104% | 90.3%
8 | O=[N+]([O-])c1ccccc1NC1c2ccccc2Oc2ccccc21 | 78% | 74.6% |  | 15.1% | 48.4% | 26.3% | 44.9% | 94.5% | 69.3% | 58.3% | 11.2% | 48.4% | 71.7% | 81.1% | 41.2% | 23.6% | 58.2% | 74.2% | 36.6%
